Reference: paper PMC10726135, “HNF4α isoforms regulate the circadian balance between carbohydrate and lipid metabolism in the liver”
In all, about 18,000 sequences were measured (“log2 normalized intensity”: median about 0.39, highest 2% from about 6.6 on). This excerpt belongs to a sample that is enriched for the highest values.

Each sequence was assayed against T1, HNF4alpha2 (COS-7 nuclear extract) (Homo sapiens, UniProt P41235 1-474) (assay: protein-binding microarray; COS-7 nuclear extract on double-stranded Agilent 4x180k PBM; binding buffer, salt, pH and temperature not given in the material; high values mean tight binding). Details: chain copies: 2; label: 3' end of strand 1 on the slide; dsDNA, one strand shown.
T1 sequence: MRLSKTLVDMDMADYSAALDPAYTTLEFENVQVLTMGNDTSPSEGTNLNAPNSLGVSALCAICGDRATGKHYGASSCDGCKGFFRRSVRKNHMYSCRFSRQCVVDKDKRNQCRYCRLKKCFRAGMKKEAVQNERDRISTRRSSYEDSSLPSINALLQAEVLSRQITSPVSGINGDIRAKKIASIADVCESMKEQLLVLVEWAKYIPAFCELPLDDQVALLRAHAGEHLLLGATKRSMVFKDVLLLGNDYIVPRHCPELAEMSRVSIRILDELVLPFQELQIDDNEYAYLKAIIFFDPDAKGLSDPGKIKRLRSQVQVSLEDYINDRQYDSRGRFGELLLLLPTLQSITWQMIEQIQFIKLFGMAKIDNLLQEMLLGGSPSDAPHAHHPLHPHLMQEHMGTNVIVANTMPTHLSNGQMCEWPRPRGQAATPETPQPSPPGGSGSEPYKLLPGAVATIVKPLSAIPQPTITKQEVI
In short: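 A custom Agilent SurePrint G3 4x180k array, spotted in quadruplicate with ~44,000 test sequences as ~60-nt oligonucleotides made double-stranded, was incubated with nuclear extracts. The extracts came from COS-7 cells transiently transfected by CaPO4 with a human HNF4α isoform expression vector. Bound HNF4α was imaged on an Agilent G2565CA scanner at 2-µm resolution, and the binding signal was taken as Agilent software's background-corrected, normalized gProcessedSignal.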

Sequence | binding signal [log2 normalized intensity]
CTTGGGGGAGGAGGGCAACCTTTGAACTGGGCCTAGGGAGATTAGAGTATCGGTCGA | 5.3
GACCTGTCTTCCTGGTGACCTTTGTTTGGTGCCTAGGGAGATTAGAGTATCGGTCGA | 4.94
TATCCCTGGAGCCTTAGAAGATGACCTTTTGCCTAGGGAGATTAGAGTATCGGTCGA | 5.59
TGTGATGTGAAGAGTGTGGACTTTCACCTCGCCTAGGGAGATTAGAGTATCGGTCGA | 8.12
TTTGGAGTTTGACCTGGAGCCAGGGCCTTTGCCTAGGGAGATTAGAGTATCGGTCGA | 3.11
TGCCCCAGGAATGCCTTTTCTTTCATGTTGGCCTAGGGAGATTAGAGTATCGGTCGA | 1.43
CAATCCTGGAGAAGGAGCACCAATGACCTTGCCTAGGGAGATTAGAGTATCGGTCGA | 3.47
TTTATGACCTTTGACTGCAGAAGATAAGAAGCCTAGGGAGATTAGAGTATCGGTCGA | 3.94
TCAGAGGAATGTCTGACCAACCTGTCCAAAGCCTAGGGAGATTAGAGTATCGGTCGA | 0.136
GATTGACTCAGGCATTCTGACCTTTGTCTCGCCTAGGGAGATTAGAGTATCGGTCGA | 7.05
CGGCTTGCGTCCCCAGGTGAACTCAGTCCTGCCTAGGGAGATTAGAGTATCGGTCGA | 1.21
CCCAGGTCCAGCCTTTGGGCAGGGGCATCCGCCTAGGGAGATTAGAGTATCGGTCGA | -0.72
CTACTACTTGACCTTTGAAACATATCCAGAGCCTAGGGAGATTAGAGTATCGGTCGA | 5.48
TGACAAGCAAACACAAACTATGACCTTTGAGCCTAGGGAGATTAGAGTATCGGTCGA | 8.49
GTCCCAGTAGATAACTTCAAGGAGCTCGGCGCCTAGGGAGATTAGAGTATCGGTCGA | -0.627
GGATAATGATAAAGAGATTGGACTTTGGCCGCCTAGGGAGATTAGAGTATCGGTCGA | 8.99
TTCCTGGATTGTGAAACACAGGACTTGATCGCCTAGGGAGATTAGAGTATCGGTCGA | 0.71
ACTTTGGAACTCAGTTAATGTACAGAGTATGCCTAGGGAGATTAGAGTATCGGTCGA | 0.375
GTCTAGATGCTGGGCAGCTTGTGTGCGTTTGCCTAGGGAGATTAGAGTATCGGTCGA | 1.56
ACTTCTGTCTCCAGAAATCAACCTTTGATCGCCTAGGGAGATTAGAGTATCGGTCGA | 7.84
GTTCAATGCTTCAGTGAGCCTTGACCTTCAGCCTAGGGAGATTAGAGTATCGGTCGA | 4.09
TCACACACACACACACACACACCCCACACAGCCTAGGGAGATTAGAGTATCGGTCGA | 1.75
TGCTAGAGTACTTGGACTTTAACCTTTAGAGCCTAGGGAGATTAGAGTATCGGTCGA | 9.24
TCAAAGGGCTTAATCTTTCCTGCCTGCCGGGCCTAGGGAGATTAGAGTATCGGTCGA | -0.693
